From ChEMBL document CHEMBL1961873, “Compounds: GSK PKIS; Assays: Nanosyn kinase panel” (2012) come the findings set out here.

For test [1], the target named is Dual specificity protein kinase CLK3 (Homo sapiens) (UniProt P49761). The conditions noted are these: at 1 µM.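 Note: each value is the mean inhibition of CLK3.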
For test [2], the target named is Dual specificity tyrosine-phosphorylation-regulated kinase 1A (Homo sapiens) (UniProt Q13627). The conditions noted are these: at 0.1 µM.
For test [3] the target is unchanged. The conditions noted are these: at 1 µM.
For test [4], the target named is Dual specificity tyrosine-phosphorylation-regulated kinase 1B (Homo sapiens) (UniProt Q9Y463). The conditions noted are these: at 0.1 µM.
For test [5] the target is unchanged. The following applies: at 1 µM.
Test [6] addresses T1, Dual specificity tyrosine-phosphorylation-regulated kinase 2 (Homo sapiens) (UniProt Q92630).
T1 sequence (whole entry): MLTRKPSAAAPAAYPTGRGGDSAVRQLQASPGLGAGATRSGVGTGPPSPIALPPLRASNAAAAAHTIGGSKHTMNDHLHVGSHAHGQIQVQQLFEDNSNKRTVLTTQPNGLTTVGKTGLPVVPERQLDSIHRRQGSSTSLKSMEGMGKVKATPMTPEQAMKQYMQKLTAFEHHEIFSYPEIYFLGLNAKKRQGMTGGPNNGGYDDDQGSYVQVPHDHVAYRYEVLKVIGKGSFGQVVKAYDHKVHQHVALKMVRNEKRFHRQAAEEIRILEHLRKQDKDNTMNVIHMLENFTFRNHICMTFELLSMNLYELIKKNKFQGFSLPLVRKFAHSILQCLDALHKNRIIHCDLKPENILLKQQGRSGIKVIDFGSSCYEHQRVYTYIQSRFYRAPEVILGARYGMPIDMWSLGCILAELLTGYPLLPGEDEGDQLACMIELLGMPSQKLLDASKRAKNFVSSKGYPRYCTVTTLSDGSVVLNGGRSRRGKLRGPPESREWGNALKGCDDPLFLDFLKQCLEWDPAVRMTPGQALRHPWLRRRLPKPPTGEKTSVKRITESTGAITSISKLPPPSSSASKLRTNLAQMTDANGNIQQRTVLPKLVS
The conditions noted are these: at 0.1 µM.

Test [7] concerns the target T1, Dual specificity tyrosine-phosphorylation-regulated kinase 2 (Homo sapiens). The following applies: at 1 µM.
For test [8], the target named is Glycogen synthase kinase-3 alpha (Homo sapiens) (UniProt P49840). The following applies: at 0.1 µM.
Test [9] has the same target. The conditions noted are these: at 1 µM.
Test [10] deals with Glycogen synthase kinase-3 beta (Homo sapiens) (UniProt P49841). The conditions noted are these: at 0.1 µM.
For test [11] the target is unchanged. The conditions noted are these: at 1 µM.
Test [12] deals with Homeodomain-interacting protein kinase 1 (Homo sapiens) (UniProt Q86Z02). The conditions noted are these: at 0.1 µM.
The target is the same in test [13]. The conditions noted are these: at 1 µM.
For test [14], the target named is T2, Homeodomain-interacting protein kinase 4 (Homo sapiens) (UniProt Q8NE63).
T2 sequence (whole entry): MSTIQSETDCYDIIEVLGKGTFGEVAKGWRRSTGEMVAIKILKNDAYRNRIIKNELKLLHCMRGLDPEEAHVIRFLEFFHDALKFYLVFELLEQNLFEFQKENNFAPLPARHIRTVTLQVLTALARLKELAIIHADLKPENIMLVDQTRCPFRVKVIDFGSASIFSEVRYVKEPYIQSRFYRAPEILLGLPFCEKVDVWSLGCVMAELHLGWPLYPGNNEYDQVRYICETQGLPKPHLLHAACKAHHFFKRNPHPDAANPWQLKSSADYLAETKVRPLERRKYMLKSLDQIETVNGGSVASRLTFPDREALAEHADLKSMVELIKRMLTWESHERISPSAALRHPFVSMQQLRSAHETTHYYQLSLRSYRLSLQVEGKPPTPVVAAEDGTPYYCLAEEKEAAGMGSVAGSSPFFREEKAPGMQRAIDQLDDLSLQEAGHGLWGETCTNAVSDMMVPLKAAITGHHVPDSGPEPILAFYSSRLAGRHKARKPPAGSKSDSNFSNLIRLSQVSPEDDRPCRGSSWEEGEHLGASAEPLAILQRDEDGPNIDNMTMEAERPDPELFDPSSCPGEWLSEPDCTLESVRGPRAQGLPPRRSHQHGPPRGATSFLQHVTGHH
The conditions noted are these: at 0.1 µM.

The target in test [15] is T2, Homeodomain-interacting protein kinase 4 (Homo sapiens). The following applies: at 1 µM.
In test [16] the target is Mitogen-activated protein kinase 9 (Homo sapiens) (UniProt P45984). The following applies: at 0.1 µM.
The target is the same in test [17]. The following applies: at 1 µM.
For test [18], the target named is Mitogen-activated protein kinase 1 (Homo sapiens) (UniProt P28482). The following applies: at 0.1 µM.
Test [19] has the same target. The conditions noted are these: at 1 µM.
Test [20] concerns the target Mitogen-activated protein kinase 3 (Homo sapiens) (UniProt P27361). The following applies: at 0.1 µM.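 Note: each value is a mean inhibition figure.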

Structures are written as SMILES.

Dual specificity protein kinase CLK3 (Homo sapiens), sequence (P49761 whole entry, looked up): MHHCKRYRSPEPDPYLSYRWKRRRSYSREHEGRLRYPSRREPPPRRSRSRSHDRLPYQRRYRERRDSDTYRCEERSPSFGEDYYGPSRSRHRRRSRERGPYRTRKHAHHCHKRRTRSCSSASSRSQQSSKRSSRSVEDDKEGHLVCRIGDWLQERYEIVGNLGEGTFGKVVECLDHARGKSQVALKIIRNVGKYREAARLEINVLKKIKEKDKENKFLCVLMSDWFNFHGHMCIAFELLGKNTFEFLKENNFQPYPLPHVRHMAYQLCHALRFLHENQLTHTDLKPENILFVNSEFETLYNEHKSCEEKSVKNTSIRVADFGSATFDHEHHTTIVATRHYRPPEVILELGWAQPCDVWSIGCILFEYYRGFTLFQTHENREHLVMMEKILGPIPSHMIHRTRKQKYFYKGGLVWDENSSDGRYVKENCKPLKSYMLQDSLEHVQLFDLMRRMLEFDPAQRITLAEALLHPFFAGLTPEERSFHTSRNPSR
Mitogen-activated protein kinase 9 (Homo sapiens), sequence (P45984 whole entry, looked up): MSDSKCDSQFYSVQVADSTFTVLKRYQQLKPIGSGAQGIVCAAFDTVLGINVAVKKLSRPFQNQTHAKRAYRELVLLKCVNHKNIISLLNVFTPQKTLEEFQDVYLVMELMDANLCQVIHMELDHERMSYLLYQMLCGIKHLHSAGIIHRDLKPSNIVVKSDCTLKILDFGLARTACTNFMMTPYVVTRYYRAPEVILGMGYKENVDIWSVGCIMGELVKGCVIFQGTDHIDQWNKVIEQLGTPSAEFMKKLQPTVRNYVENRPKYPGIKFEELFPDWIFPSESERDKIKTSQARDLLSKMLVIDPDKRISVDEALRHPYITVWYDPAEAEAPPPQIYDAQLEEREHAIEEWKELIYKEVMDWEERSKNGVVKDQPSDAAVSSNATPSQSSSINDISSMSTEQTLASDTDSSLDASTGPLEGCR
Mitogen-activated protein kinase 1 (Homo sapiens), sequence (P28482 whole entry): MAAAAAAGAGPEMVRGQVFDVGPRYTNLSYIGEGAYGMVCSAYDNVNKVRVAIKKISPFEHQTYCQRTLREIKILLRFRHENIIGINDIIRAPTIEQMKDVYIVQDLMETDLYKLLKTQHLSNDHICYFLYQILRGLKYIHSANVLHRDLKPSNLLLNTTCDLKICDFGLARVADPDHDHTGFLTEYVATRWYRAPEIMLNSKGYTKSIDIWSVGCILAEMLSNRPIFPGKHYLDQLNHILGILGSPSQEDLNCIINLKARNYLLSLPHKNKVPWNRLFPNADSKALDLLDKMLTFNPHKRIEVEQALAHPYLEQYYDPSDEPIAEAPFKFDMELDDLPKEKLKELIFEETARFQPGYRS
Mitogen-activated protein kinase 3 (Homo sapiens), sequence (P27361 whole entry): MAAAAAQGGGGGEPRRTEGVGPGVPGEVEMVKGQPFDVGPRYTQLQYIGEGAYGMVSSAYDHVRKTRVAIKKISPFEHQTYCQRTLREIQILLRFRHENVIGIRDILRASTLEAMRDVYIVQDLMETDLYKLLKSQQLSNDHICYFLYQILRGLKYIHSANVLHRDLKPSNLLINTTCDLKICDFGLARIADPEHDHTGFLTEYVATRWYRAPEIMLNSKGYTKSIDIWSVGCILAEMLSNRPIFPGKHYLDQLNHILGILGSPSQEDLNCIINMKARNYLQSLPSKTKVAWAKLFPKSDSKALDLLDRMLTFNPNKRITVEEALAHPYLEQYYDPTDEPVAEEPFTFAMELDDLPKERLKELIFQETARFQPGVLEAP
Homeodomain-interacting protein kinase 1 (Homo sapiens), sequence (Q86Z02 whole entry, looked up): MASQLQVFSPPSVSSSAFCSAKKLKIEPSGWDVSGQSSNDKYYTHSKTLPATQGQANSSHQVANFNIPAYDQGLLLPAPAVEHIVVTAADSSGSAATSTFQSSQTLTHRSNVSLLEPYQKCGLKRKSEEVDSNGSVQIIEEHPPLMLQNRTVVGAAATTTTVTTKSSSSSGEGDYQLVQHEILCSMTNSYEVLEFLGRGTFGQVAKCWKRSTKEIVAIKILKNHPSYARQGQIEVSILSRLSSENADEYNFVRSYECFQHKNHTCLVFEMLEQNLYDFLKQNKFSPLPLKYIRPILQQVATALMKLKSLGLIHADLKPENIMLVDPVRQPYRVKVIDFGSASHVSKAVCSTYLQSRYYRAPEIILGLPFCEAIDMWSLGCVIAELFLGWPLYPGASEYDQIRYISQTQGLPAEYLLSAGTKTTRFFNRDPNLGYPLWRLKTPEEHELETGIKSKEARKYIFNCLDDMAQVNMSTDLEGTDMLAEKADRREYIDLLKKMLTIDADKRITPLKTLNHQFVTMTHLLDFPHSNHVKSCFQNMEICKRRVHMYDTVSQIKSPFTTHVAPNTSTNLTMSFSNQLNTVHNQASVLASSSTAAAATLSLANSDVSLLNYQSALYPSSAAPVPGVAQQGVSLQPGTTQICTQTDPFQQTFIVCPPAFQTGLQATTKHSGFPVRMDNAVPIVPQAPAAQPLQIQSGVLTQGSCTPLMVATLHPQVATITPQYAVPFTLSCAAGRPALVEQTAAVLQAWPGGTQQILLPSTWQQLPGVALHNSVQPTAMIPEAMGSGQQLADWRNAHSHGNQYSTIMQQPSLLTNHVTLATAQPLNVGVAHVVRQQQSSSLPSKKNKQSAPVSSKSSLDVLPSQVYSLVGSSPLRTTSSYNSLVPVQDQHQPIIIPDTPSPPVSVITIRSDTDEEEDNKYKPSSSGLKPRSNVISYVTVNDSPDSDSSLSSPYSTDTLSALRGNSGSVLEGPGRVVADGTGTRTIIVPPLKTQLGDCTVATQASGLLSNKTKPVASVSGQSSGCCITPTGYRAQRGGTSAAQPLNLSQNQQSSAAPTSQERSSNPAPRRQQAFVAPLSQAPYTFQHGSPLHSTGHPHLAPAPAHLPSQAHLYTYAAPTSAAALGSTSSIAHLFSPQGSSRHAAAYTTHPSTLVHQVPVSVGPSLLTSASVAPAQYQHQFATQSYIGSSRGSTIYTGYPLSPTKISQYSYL
Glycogen synthase kinase-3 beta (Homo sapiens), sequence (P49841 whole entry, looked up): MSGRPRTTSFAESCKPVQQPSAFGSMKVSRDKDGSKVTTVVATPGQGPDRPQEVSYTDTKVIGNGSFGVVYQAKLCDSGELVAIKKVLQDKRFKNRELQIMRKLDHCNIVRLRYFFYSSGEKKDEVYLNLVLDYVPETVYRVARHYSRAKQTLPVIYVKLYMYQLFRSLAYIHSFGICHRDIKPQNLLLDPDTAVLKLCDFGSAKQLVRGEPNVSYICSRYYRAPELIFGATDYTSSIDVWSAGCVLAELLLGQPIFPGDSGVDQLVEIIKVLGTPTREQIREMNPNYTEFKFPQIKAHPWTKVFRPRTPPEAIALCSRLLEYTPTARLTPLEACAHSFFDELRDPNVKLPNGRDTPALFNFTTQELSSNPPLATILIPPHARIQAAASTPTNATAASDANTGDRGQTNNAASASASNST
Dual specificity tyrosine-phosphorylation-regulated kinase 1B (Homo sapiens), sequence (Q9Y463 whole entry, looked up): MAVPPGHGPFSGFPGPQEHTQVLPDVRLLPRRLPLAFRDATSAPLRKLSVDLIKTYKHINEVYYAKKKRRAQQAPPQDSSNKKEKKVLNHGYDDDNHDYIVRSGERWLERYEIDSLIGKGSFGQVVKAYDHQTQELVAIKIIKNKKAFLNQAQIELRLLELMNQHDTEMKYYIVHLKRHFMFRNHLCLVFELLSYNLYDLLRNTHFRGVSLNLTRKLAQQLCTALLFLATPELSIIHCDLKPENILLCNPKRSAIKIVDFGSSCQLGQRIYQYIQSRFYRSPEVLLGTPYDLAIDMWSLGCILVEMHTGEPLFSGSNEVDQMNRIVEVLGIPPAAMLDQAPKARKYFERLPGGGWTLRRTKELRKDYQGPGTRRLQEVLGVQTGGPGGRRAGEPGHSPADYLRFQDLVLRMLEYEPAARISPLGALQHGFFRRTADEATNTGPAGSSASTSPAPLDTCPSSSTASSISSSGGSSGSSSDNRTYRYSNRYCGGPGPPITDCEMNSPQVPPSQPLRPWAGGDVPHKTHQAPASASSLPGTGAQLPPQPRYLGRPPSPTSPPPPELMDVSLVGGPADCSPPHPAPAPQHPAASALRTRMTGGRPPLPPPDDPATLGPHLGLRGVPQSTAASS
Glycogen synthase kinase-3 alpha (Homo sapiens), sequence (P49840 2-483 limits assumed): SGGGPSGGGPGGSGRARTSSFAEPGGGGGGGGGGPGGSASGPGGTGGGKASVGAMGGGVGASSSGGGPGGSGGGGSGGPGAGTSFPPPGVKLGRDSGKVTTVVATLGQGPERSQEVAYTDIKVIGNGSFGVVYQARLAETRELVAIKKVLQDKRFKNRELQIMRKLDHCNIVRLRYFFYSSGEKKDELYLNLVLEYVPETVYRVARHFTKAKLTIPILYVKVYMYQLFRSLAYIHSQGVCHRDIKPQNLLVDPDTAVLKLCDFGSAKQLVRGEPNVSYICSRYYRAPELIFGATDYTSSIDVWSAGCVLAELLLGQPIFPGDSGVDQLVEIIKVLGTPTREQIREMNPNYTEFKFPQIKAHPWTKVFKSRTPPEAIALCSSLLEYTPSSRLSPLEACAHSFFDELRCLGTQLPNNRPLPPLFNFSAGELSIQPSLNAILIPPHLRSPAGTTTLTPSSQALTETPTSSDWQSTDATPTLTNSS

By inhibition is commonly meant the drop in the measured response relative to a control, in per cent. As to `COc1ccc2[nH]c3c4[nH]c5ccc(OC)cc5c4c4c(c3c2c1)C(=O)NC4=O`, the inhibition in [1] was determined as 4.44%; in test [2], 10.1%; in test [3], 43.1%; in [4], 2.55%; in test [5] it was 26.1%; in test [6], 6.81%. Further, the inhibition in [7] is 29%; in [8], 1.75%; in [9], 6.24%; in test [10] it was 3.92%; in test [11], 14.7%; in test [12], 5.17%. Moreover, the inhibition in test [13] was determined as 20.7%; in [14] it was 4.28%; in [15], 22.8%; in test [16], 4.65%; in [17], 21.7%; in test [18], 3.5%. Besides, the inhibition in test [19] worked out at 5.44%; in test [20], 4.93%.

Regarding `O=C(O[C@H]1CN[C@H](C#Cc2cc3ncnc(Nc4ccc(Cc5ccccc5)cc4)c3s2)C1)N1CCOCC1`, the inhibition was 0.23% in [1]; 1.9% in test [2]; -0.14% in test [3]; 1.3% in test [4]; 2.47% in test [5]; 2.26% in test [6]. In addition, the inhibition was 0.33% in test [7]; 2.45% in test [8]; 3.62% in [9]; 0.78% in test [10]; 2.73% in test [11]; -2.13% in test [12]. The inhibition in [13] was 0.97%; in [14], 0.04%; in [15], -1.93%; in test [16] it was -0.66%; in [17] it was -0.45%; in [18], 3.25%. Besides, the inhibition was determined as 3.25% in test [19] and 2.66% in test [20].

Consider `NC(=O)c1sc(-n2cnc3ccc(C(F)(F)F)cc32)cc1OCc1ccccc1Br`, for which the inhibition is 4.85% in test [1]; 2.74% in [2]; 8.54% in test [3]; -0.4% in test [4]; 2.27% in test [5]; 2.93% in test [6]. Further, the inhibition was 4.03% in [7]; 1.26% in test [8]; 7.48% in [9]; -0.61% in test [10]; 3.8% in test [11]; 0.1% in [12]. Further, the inhibition was 2.51% in [13]; 1.27% in [14]; 4.18% in test [15]; 3.06% in test [16]; 5.5% in [17]; 2.67% in test [18]. Moreover, the inhibition in test [19] was 4.49%; in test [20], 3.25%.

`CS(=O)(=O)CCNCc1ccc(-c2ccc3ncnc(Nc4ccc(OCc5ccccc5)c(C(F)(F)F)c4)c3c2)o1`: the inhibition in test [1] was 0.19%; in test [2] it was 2.36%; in test [3], 4.91%; in test [4], -2.07%; in [5], -0.6%; in test [6] it was 3.17%. The inhibition in test [7] is 0.91%; in test [8], 3.36%; in test [9], 3.82%; in [10], 3.13%; in test [11], 3.51%; in test [12], -3.76%. Besides, the inhibition in test [13] is -0.23%; in [14], -0.74%; in test [15], -1.78%; in test [16] it was 2.51%; in [17], 0.92%; in test [18] it was 4.58%. The inhibition in test [19] came to 5.24%; in [20], 3.56%.

On to `Nc1nc(-c2ccc(F)cc2)c(-c2ccc3ncccc3n2)s1`, for which the inhibition in [1] stood at 6.28%; in test [2], 8.98%; in [3], 37.4%; in test [4] it was 3.54%; in [5], 19.8%; in test [6], 3.22%. Moreover, the inhibition in test [7] turned out to be 5.03%; in [8], 12.1%; in [9], 20.8%; in test [10] it was 11%; in test [11], 19.6%; in test [12], 4.79%. For the same compound, the inhibition was 13.9% in test [13]; 4.95% in test [14]; 11% in [15]; 6.33% in test [16]; 25.3% in [17]; 4.29% in test [18]. For the same compound, the figures for the inhibition in test [19] and in test [20] were 5.05% and 3.56%, respectively.

With `COc1ccc(-c2nn3ncccc3c2-c2ccnc(Nc3ccc4c(c3)OCCO4)n2)cc1`, the inhibition in test [1] is -0.46%; in test [2] it was -0.47%; in test [3], -2.81%; in [4], -0.35%; in test [5] it was -3.65%; in test [6] it was 0.08%. Moreover, the inhibition in test [7] is -3.08%; in [8], 0.99%; in [9], 2.53%; in test [10], -0.07%; in test [11], 5.33%; in [12] it was -7.34%. The inhibition in [13] is -0.07%; in test [14], 0.08%; in [15] it was -1.16%; in [16] it was 13%; in test [17] it was 64.6%; in test [18], -0.01%. The values for the inhibition in test [19] and in test [20] were 0.95% and 3.56%, respectively.
